For 50 compounds, Potency results are on record in PubChem BioAssay AID504467 (National Center for Advancing Translational Sciences (NCATS), 2011).

Molecules are shown by their SMILES. The whole screen tested about 330,000 compounds, of which about 7,700 (2.3%) were called active. Where a call stands in place of a potency, no number is given. Roughly 26% stayed inconclusive and do not appear here. Calls follow the shape of the dose curve; as a rule, active = well fitted inhibition curve with a large enough effect; inconclusive = small, poorly fitted or top-dose-only effect, or effect the other way; inactive = flat fitted curve, though single readings scatter. The full list was thinned out, with actives kept by preference.
Potency is read from the fitted curve at half-maximal effect.

The assay can be described thus: qHTS screen for small molecules that inhibit ELG1-dependent DNA repair in human embryonic kidney (HEK293T) cells expressing luciferase-tagged ELG1. Also: nearly all actives have a fitted effect of over 55% in size. To be noted: HEK293T ELG1-luciferase reporter, luminescence, 16 h, DNA damage induced by 5-fluorouridine; series mostly up to 46.1 µM. From the text:
NIH Molecular Libraries Probe Production Network [MLPCN] NIH Chemical Genomics Center [NCGC] MLPCN Grant: 1 R03 MH092164-01 Assay Provider: Kyungjae Myung, NHGRI, NIH Keywords: MLPCN, qHTS, NCGC, genotoxicity, cancer Assay Overview: Cancer cells divide rapidly compared to normal cells in the body. During cell division, cancer cells need to duplicate their genome by DNA replication. The failure of genome duplication leads to cancer cells' death. Therefore, inhibitors of DNA replication could specifically kill cancer cells. Based on this concept, many chemotherapeutic agents were developed and have been used to treat cancer patients. However, there are a limited number of agents available in the clinical setting, and some of those that do exist have low efficacy and severe side effects. Therefore, if we can find the compounds that effectively block DNA replication either by directly damaging DNA or by inhibiting other cellular mechanisms, the options for cancer treatment will be broadened. With this in mind, we developed a quantitative high-throughput ELG1-luciferase reporter gene assay. Small molecules that specifically block ELG1 function in response to DNA damage can be identified by monitoring the suppression of luciferase activity. Since ELG1 defines a pathway for repairing DNA damage, agents blocking ELG1 function can be used to sensitize cancer cells to chemotherapeutic agents whose mechanism of action involves the induction of DNA damage.
Assay Protocol Summary: For genotoxicity screening, 2,000 cells in 4 uL/well were dispensed into white, solid-bottom 1536-well plates using a solenoid-based dispenser. Following transfer of 1 uL 5-Fluorouridine and 23 nL compound or DMSO vehicle by a pin tool, the plates were incubated 16 hr at 37 °C and 5% CO2. 5 ul ONE-Glo (Promega) was then added to each plate and following a 30 min incubation at room temperature, luciferase activity was quantified on a ViewLux CCD-based plate reader.
(In qHTS, concentration-response curves come from the screen itself.)
Consider `Cc1ncc(CC(=O)n2cc(C(=O)c3cc(Cl)ccc3O)cn2)s1`, for which the Potency was 20.6 µM (active).

For `CC(Cc1ccccc1)NCCC(c1ccccc1)c1ccccc1` (stereo not given), the Potency entry is “inactive”.

`CC[C@H]1CN2CCc3cc(OC)c(OC)cc3[C@@H]2C[C@@H]1C[C@H]1NCCc2cc(OC)c(OC)cc21`: the Potency is 0.259 µM (active).

For the compound `COc1ccc2[nH]c3c(c2c1)CCN[C@H]3C`, the Potency result was “inactive”.

Consider `COC(=O)C1=C(c2ccc(Cl)c(C(F)(F)F)c2)C[C@@H]2CC[C@H]1N2C(=O)NC(C)C`, for which the Potency entry was “inactive”.

For `O=C(Cc1ccc(Cl)cc1)NCCN1CCN(C(=O)Cc2ccc(Cl)cc2)CC1`, the Potency entry is “inactive”.

For `COC(=O)[C@@H]1C(OC(=O)c2ccccc2)CC2CCC1N2C` (stereo not given in full), the Potency result is “inactive”.

In the case of `C[C@]12CCC3C(CC[C@H]4C[C@@H](O)CC[C@]34C)C1CC[C@@H]2O` (stereo not given in full), the Potency entry was “inactive”.

On to `Cc1ncoc1C(=O)NCCC(c1ccccc1)c1ccccc1`, for which the Potency is 20.6 µM (active).

With `CN(C)CCN(CC1CCCN(Cc2ccccc2F)C1)C(=O)Cc1ccc(F)c(F)c1` (stereo not given), the Potency entry is “inactive”.

On to `Oc1cc2c(cc1CN1CCN(c3ccccc3)CC1)OCO2`, for which the Potency result is “inactive”.

Take `COC(=O)C1=C(c2cccc(OCc3ccccc3)c2)C[C@@H]2CC[C@H]1N2C(=O)NNCc1ccccc1`: the Potency entry is “inactive”.

In the case of `COc1ccc(N2C(=O)/C(=C/c3ccco3)C(=O)NC2=S)cc1`, the Potency result was “inactive”.

With `CCC(=O)c1ccc(OCC(=O)N2CCN(CC(=O)Nc3ccc(C)cc3)CC2)cc1`, the Potency entry was “inactive”.

Take `CCCCn1c(=O)c(C(=O)Nc2ccccc2Cl)c(O)c2ccccc21`: the Potency entry is “inactive”.

As to `CCOC(=O)C(O)(c1ccc(NC(=O)c2ccco2)c(OC)c1)C(F)(F)F` (stereo not given), the Potency entry was “inactive”.

`COc1ccccc1NC(=O)N1C[C@@H]2C[C@@H](C1)c1cccc(=O)n1C2`: the Potency entry is “inactive”.

Take `COC(=O)C1=C(c2ccc(Cl)c(C(F)(F)F)c2)C[C@@H]2CC[C@H]1N2C(=O)NC1CC1`: the Potency entry is “inactive”.

For the compound `O=c1[nH]c(O)c(C=Nc2cc(F)cc(F)c2)c(=O)[nH]1`, the Potency entry was “inactive”.

Regarding `CCCCCCCCCCCCn1ccc(=N)cc1`, the Potency was 5.8 µM (active).

With `CC(=O)Nc1ccc(C(=O)C(Cc2ccccc2)N(C)C)cc1` (stereo not given), the Potency entry was “inactive”.

As to `CCN1C(=O)C(=Cc2c(C)n(CC(=O)NCC3CCCO3)c3ccccc23)C(=O)N(CC)C1=S` (stereo not given), the Potency entry is “inactive”.

Consider `O=C(c1cc(-c2ccncc2)nc2ccccc12)N1CCC2(CC1)OCCO2`, for which the Potency result is “inactive”.

For `COc1cc(-n2c(=S)[nH]c3ccc(C)cc3c2=O)c(Cl)cc1Cl`, the Potency was 16.4 µM (active).

`CN(c1ccccc1)c1ccc([N+](=O)[O-])c2nonc12`: the Potency result is “inactive”.

For `O=C(c1cc2nc(-c3ccccc3)cc(-c3ccccc3)n2n1)N1CCC2(CC1)OCCO2`, the Potency is 20.6 µM (active).

Regarding `COc1cccc(OC)c1C(=O)NC(=S)N1C[C@H]2C[C@H](C1)c1cccc(=O)n1C2`, the Potency result is “inactive”.

With `COc1cc(Cn2c(N)c(C(=O)NCc3ccco3)c3nc4ccccc4nc32)cc(OC)c1OC`, the Potency is 3.26 µM (active).

As to `CCC(C)n1c(O)c(/C=N/Nc2nc3c(c(=O)n(C)c(=O)n3C)n2C)c(=O)[nH]c1=S` (stereo not given), the Potency is 23.1 µM (active).

In the case of `Cc1cccc(NC(=O)N2CC3CC(C2)c2cccc(=O)n2C3)c1` (stereo not given), the Potency entry is “inactive”.

As to `c1cc2c(cc1C1OCC3C(c4ccc5c(c4)OCO5)OCC13)OCO2` (stereo not given), the Potency result is “inactive”.

Take `COc1ccc(CNCCc2ccc3c(c2)OCO3)c(OC)c1OC`: the Potency result was “inactive”.

On to `Cc1c(Oc2cc(NN3CCCCC3)c([N+](=O)[O-])cc2[N+](=O)[O-])cccc1[N+](=O)[O-]`, for which the Potency result is “inactive”.

`c1ccc(CC2CCCCN2)cc1` (stereo not given): the Potency entry was “inactive”.

Consider `O=C(/C=C/c1cccs1)c1cc(Cl)ccc1OC(=O)N1CCOCC1`, for which the Potency is 18.4 µM (active).

With `CCN(CC)C(=O)Oc1ccc(NC(=O)N2CCOCC2)cc1`, the Potency entry is “inactive”.

`COC1=CC=C2[C@H]3Cc4ccc(OC)c5c4[C@@]2(CCN3C)C1O5` (stereo not given in full): the Potency entry is “inactive”.

In the case of `O=C(c1ccccc1[N+](=O)[O-])N1CCC2(CC1)OCCO2`, the Potency result was “inactive”.

As to `CCc1ccc(OCC(=O)N2CCN(CC(=O)Nc3ccccc3Cl)CC2)cc1`, the Potency entry was “inactive”.

`COc1ccc(CNCCc2c[nH]c3ccccc23)cc1OC`: the Potency entry is “inactive”.

For the compound `CCOc1cccc(=NC2CCCCC2)c2c(C)[nH]c(C)c12`, the Potency is 10.3 µM (active).

`Cc1ccccc1NC(=O)COC(=O)c1cc(C)n(C2CC2)c1C`: the Potency result was “inactive”.

Regarding `O=C(O)c1ccccc1NC(=O)C1C2CCC(O2)C1C(=O)O` (stereo not given), the Potency result was “inactive”.

As to `O=C(NC(=S)N1C[C@H]2C[C@H](C1)c1cccc(=O)n1C2)c1ccc(F)cc1`, the Potency entry was “inactive”.

Regarding `COC(=O)C1=C(c2cccc(OCc3ccccc3)c2)C[C@@H]2CC[C@H]1N2C(=O)NCc1ccc(Br)cc1`, the Potency result is “inactive”.

On to `Cc1nc2ccccc2c(=O)n1-c1ccc(Cl)cc1Cl`, for which the Potency entry is “inactive”.

Take `CC1CCC(N(C)C2CCN(C)CC2)CC1` (stereo not given): the Potency result was “inactive”.

As for `COC(=O)C1=C(c2ccc(F)cc2OCc2ccccc2)C[C@@H]2CC[C@H]1N2C(=O)NCc1ccc(C(C)(C)C)cc1`, the Potency result was “inactive”.

On to `CCCCCn1c(=O)c(C(=O)NCc2ccccc2)c(O)c2ccccc21`, for which the Potency result was “inactive”.

Consider `C[C@]12CC[C@H](O)CC1=C([N+](=O)[O-])CC1C2CC[C@@]2(C)C1CC[C@@H]2O` (stereo not given in full), for which the Potency entry was “inactive”.
